This passage reports binding signal results from paper PMC7862700, “An all-to-all approach to the identification of sequence-specific readers for epigenetic DNA modifications on cytosine”.

Holding throughout (experiment): DAPPL (digital affinity profiling via proximity ligation, sequencing); 10 mM Tris-HCl pH 7.5, 50 mM NaCl, 1 mM DTT, 4% glycerol, room temperature, 30 min; GST-TFs on glutathione beads, 16-mer random dsDNA library, 0.1% formaldehyde crosslink after washing; high values mean tight binding
Test [1] concerns the target T1, FEV (Homo sapiens, UniProt Q99581 1-238).
T1 sequence: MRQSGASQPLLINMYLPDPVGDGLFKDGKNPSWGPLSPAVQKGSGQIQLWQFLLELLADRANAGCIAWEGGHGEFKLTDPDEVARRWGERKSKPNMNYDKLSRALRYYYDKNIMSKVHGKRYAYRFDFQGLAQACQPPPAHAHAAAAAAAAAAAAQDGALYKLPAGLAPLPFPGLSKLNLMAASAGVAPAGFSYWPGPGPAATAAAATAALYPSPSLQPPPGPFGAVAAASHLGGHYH
The following applies: protein: recombinant; tags: N-terminal GST; dsDNA, one strand shown. In outline:
(§1)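 Human transcription factors carrying a GST fusion were produced in yeast, bound to glutathione beads, tagged with DNA barcodes and pooled together with a tag-only sample. Each pool was held with 200 nmole of a random double-stranded 16-mer DNA library in Tris/NaCl/DTT/glycerol buffer for 30 min at room temperature, then washed, crosslinked in 0.1% formaldehyde, proximity-ligated with BsaI/T4 ligase (1 h, 37 °C), PCR-amplified and sequenced on an Illumina NextSeq500. Binding signal is the read frequency of each hexamer for a given factor divided by its frequency in the tag-only sample.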

The target in test [2] is ETV5 (Homo sapiens, UniProt P41161 1-510). The following applies: protein: recombinant; tags: N-terminal GST; dsDNA, one strand shown. The procedure, abridged:
as §1

The target of test [3] is HSF1 (Homo sapiens, UniProt Q00613 1-529). As to conditions: protein: recombinant; tags: N-terminal GST; chain copies: 3; dsDNA, one strand shown. The procedure, abridged:
as §1

Test [4] has as its target T2, SPIC (Homo sapiens, UniProt Q8N5J4 1-248).
T2 sequence: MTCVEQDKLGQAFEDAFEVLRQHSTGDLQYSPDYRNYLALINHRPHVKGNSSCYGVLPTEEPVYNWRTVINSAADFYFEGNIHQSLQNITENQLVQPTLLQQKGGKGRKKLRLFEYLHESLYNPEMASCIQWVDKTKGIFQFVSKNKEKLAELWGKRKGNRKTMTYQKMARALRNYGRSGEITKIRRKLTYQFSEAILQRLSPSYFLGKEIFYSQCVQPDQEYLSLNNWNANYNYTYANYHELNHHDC
The following applies: protein: recombinant; tags: N-terminal GST; dsDNA, one strand shown. The procedure, abridged:
as §1

Test [5] addresses ELF4 (Homo sapiens, UniProt Q99607 1-663). As to conditions: protein: recombinant; tags: N-terminal GST; dsDNA, one strand shown. In outline:
as §1

Test [6] concerns the target T3, ELK4 (Homo sapiens, UniProt P28324-2 1-405).
T3 sequence: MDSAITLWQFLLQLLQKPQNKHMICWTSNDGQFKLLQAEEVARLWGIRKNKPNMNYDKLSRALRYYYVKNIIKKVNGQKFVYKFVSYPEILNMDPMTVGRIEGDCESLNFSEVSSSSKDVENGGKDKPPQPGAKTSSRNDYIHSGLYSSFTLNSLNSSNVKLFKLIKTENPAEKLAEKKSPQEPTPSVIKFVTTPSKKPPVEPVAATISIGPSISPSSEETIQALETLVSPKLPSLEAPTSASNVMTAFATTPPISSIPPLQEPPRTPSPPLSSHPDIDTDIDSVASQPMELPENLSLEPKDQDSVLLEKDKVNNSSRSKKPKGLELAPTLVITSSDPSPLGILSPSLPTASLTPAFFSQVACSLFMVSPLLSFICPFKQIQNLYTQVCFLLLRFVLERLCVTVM
As to conditions: protein: recombinant; tags: N-terminal GST; dsDNA, one strand shown. The procedure, abridged:
as §1

Test [7] concerns the target T4, ETV2 (Homo sapiens, UniProt O00321 1-342).
T4 sequence: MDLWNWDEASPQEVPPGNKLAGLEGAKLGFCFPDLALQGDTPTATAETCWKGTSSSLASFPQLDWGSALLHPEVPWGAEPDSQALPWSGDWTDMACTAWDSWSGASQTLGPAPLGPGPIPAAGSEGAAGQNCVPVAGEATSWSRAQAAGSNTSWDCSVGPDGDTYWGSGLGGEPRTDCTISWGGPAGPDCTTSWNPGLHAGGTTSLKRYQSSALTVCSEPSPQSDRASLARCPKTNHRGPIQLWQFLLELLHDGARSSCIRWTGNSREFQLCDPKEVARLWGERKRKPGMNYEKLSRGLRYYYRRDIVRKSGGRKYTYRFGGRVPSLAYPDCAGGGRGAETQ
As to conditions: protein: recombinant; tags: N-terminal GST; dsDNA, one strand shown. In outline:
as §1

The target in test [8] is T5, ELF3 (Homo sapiens, UniProt P78545 1-371).
T5 sequence: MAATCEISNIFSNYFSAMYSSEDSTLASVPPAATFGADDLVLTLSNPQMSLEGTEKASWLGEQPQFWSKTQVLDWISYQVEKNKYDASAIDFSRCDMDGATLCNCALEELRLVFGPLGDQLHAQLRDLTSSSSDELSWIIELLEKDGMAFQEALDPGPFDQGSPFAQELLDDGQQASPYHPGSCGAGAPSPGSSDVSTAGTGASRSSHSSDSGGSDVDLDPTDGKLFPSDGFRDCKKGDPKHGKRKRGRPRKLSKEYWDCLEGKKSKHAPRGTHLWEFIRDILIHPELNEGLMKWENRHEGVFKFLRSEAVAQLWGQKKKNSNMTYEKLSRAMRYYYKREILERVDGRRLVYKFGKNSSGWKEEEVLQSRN
As to conditions: protein: recombinant; tags: N-terminal GST; dsDNA, one strand shown. The procedure, abridged:
as §1

Test [9] addresses CRX (Homo sapiens, UniProt O43186 1-299). As to conditions: protein: recombinant; tags: N-terminal GST; dsDNA, one strand shown. In outline: as §1
The target of test [10] is ETV1 (Homo sapiens, UniProt P50549 1-477). The following applies: protein: recombinant; tags: N-terminal GST; dsDNA, one strand shown. In outline: as §1
The target in test [11] is T6, ERF (Homo sapiens, UniProt P50548 1-548).
T6 sequence: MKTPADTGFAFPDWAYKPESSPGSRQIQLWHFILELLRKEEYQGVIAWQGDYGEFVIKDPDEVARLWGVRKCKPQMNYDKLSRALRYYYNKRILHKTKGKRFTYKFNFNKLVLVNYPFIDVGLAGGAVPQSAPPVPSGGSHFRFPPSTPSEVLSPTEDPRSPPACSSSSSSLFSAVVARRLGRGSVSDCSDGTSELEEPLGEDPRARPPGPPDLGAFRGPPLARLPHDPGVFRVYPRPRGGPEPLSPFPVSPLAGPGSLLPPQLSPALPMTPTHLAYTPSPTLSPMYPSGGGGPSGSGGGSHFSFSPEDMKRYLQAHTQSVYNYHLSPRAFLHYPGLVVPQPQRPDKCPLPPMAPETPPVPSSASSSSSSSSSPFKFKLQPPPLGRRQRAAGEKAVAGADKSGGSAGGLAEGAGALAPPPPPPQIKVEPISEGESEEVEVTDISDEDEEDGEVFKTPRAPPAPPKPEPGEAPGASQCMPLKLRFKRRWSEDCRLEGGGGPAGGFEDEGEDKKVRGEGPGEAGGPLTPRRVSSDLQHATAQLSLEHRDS
As to conditions: protein: recombinant; tags: N-terminal GST; dsDNA, one strand shown. In outline:
as §1

Test [12] addresses T7, ETV3L (Homo sapiens, UniProt Q6ZN32 1-361).
T7 sequence: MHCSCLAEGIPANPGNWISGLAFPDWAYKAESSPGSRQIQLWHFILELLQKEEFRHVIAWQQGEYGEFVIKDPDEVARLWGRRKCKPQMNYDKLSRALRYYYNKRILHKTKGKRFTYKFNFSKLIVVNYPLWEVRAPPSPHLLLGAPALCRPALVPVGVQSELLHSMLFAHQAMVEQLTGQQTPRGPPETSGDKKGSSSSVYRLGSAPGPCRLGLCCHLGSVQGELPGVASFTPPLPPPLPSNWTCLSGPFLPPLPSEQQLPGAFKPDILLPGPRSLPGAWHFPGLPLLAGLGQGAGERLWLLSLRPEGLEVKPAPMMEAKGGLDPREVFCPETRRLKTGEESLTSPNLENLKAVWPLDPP
The following applies: protein: recombinant; tags: N-terminal GST; dsDNA, one strand shown. The procedure, abridged:
as §1

Test [13] has as its target T8, ETS2 (Homo sapiens, UniProt P15036 1-469).
T8 sequence: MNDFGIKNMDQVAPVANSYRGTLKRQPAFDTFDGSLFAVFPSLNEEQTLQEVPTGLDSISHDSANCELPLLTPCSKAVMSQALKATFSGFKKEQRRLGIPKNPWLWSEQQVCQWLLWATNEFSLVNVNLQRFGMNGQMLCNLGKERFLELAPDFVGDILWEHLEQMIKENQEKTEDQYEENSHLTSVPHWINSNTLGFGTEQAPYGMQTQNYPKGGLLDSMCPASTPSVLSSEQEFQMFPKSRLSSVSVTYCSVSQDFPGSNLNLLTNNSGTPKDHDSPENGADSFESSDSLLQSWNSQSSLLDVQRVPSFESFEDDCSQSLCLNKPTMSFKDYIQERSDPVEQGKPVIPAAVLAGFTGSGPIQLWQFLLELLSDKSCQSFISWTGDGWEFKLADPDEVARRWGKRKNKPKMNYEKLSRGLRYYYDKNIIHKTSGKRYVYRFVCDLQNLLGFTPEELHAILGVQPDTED
As to conditions: protein: recombinant; tags: N-terminal GST; dsDNA, one strand shown. In outline:
as §1

In test [14] the target is T9, SPDEF (Homo sapiens, UniProt O95238 1-335).
T9 sequence: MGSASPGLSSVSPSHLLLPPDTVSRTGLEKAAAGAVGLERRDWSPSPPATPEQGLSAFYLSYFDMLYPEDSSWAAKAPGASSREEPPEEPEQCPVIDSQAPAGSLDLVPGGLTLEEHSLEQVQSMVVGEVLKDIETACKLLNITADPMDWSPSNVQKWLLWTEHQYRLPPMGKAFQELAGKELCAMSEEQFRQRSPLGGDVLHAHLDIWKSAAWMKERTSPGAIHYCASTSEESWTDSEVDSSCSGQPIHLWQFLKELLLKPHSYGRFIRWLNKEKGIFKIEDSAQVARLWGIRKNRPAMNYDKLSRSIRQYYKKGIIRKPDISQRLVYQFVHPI
The following applies: protein: recombinant; tags: N-terminal GST; dsDNA, one strand shown. In outline:
as §1

The target in test [15] is T10, ETV7 (Homo sapiens, UniProt Q9Y603 1-341).
T10 sequence: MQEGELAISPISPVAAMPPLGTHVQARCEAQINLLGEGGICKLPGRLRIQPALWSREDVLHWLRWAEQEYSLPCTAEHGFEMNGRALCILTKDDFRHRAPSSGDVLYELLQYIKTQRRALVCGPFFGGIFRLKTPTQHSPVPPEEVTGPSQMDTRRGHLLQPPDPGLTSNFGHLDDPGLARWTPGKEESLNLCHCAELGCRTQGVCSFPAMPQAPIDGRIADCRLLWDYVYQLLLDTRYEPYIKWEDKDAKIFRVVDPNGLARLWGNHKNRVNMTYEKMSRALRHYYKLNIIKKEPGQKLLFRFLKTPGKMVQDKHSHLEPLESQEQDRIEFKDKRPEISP
As to conditions: protein: recombinant; tags: N-terminal GST; dsDNA, one strand shown. In outline:
as §1

Test [16] has as its target T11, ELF5 (Homo sapiens, UniProt Q9UKW6-2 1-255).
T11 sequence: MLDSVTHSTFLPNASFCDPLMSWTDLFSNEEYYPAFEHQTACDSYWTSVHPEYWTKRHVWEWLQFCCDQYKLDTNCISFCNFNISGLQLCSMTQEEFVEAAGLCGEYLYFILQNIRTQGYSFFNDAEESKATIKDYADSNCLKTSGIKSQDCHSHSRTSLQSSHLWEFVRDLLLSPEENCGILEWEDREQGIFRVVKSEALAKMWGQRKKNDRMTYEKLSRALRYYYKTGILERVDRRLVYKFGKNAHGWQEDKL
As to conditions: protein: recombinant; tags: N-terminal GST; dsDNA, one strand shown. The procedure, abridged:
as §1

Test [17] has as its target T12, ETV3 (Homo sapiens, UniProt P41162-2 1-143).
T12 sequence: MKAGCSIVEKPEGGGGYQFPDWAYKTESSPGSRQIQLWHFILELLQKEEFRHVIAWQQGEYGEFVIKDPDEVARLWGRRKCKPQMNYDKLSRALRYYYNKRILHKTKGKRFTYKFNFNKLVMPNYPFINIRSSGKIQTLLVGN
As to conditions: protein: recombinant; tags: N-terminal GST; dsDNA, one strand shown. In outline: as §1

Test [18] deals with ETV6 (Homo sapiens, UniProt P41212 1-452). The following applies: protein: recombinant; tags: N-terminal GST; dsDNA, one strand shown. In outline:
as §1

Chain of ETV5 (P41161 whole entry): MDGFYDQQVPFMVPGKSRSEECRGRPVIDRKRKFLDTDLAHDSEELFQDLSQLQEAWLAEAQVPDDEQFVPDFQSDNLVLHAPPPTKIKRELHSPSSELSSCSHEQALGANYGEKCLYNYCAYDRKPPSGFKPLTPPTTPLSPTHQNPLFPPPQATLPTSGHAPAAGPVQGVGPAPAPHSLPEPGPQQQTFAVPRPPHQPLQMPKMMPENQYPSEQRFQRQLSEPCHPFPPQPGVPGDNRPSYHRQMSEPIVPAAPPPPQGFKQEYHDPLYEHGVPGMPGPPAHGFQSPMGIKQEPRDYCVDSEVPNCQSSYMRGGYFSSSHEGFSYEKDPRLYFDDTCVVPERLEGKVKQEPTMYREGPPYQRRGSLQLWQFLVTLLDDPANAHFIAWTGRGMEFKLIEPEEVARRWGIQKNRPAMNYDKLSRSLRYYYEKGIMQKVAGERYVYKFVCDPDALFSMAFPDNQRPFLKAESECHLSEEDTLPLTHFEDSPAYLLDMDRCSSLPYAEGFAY
Chain of ETV1 (P50549 whole entry): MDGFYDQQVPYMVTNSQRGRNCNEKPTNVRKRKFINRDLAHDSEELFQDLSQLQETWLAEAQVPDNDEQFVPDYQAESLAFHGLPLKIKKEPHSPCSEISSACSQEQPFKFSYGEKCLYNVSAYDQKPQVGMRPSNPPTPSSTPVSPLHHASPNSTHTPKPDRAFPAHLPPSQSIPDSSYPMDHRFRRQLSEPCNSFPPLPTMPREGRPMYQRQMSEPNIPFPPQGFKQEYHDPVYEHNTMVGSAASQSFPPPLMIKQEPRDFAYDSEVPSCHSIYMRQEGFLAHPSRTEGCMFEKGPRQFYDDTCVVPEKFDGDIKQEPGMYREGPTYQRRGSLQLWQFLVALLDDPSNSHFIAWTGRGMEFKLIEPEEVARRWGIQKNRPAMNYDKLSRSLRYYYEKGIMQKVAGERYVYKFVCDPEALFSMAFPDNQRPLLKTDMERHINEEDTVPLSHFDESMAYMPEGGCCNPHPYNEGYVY
Chain of CRX (O43186 whole entry): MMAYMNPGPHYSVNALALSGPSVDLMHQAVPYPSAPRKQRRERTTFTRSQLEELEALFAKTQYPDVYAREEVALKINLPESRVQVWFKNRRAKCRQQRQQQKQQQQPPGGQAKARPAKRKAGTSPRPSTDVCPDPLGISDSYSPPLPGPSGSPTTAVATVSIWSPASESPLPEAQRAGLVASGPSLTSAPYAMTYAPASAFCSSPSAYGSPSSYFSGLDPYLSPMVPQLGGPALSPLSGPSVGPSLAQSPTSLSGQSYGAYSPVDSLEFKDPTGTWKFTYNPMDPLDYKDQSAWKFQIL
Chain of HSF1 (Q00613 whole entry): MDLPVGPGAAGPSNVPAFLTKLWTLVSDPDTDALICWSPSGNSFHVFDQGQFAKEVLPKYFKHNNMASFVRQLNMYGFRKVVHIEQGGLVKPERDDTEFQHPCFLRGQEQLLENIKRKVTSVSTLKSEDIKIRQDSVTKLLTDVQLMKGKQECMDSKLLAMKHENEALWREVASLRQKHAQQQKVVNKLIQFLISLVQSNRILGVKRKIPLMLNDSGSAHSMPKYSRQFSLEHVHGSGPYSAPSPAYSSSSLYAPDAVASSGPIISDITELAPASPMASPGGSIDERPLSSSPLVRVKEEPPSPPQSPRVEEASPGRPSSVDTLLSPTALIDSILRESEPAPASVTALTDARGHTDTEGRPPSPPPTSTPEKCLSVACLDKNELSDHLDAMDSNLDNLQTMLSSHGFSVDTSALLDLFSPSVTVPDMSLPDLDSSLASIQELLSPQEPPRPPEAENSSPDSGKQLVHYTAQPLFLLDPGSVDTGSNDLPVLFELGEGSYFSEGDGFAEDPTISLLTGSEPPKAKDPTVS
Chain of ETV6 (P41212 whole entry): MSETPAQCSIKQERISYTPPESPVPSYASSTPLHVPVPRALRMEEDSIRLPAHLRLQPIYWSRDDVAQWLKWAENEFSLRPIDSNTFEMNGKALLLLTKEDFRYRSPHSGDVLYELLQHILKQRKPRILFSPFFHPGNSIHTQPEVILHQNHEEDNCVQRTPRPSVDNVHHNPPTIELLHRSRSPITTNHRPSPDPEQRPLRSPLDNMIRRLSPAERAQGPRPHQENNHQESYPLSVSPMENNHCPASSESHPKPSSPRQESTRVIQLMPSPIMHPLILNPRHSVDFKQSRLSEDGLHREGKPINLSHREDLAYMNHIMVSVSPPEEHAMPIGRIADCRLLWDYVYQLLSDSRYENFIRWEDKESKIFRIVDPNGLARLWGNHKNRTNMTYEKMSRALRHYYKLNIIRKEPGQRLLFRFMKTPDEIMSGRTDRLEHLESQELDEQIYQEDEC
Chain of ELF4 (Q99607 whole entry): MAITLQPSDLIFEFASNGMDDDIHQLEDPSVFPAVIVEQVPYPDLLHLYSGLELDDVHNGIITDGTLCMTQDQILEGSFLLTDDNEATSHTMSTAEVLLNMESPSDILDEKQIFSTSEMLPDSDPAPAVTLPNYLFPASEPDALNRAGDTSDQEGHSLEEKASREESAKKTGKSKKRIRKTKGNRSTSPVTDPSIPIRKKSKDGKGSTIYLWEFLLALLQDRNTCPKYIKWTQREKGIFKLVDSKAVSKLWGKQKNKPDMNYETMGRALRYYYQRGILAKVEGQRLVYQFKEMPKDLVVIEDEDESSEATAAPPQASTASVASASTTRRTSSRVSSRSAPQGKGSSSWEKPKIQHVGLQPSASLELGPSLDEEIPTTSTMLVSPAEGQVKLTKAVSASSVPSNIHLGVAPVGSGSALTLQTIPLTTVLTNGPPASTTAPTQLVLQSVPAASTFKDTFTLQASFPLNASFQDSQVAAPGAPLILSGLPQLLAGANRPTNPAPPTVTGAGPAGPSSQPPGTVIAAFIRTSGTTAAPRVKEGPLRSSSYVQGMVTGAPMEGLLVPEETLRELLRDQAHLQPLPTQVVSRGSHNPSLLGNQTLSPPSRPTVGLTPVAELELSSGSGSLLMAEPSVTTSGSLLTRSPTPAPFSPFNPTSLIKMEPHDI

ATTCTG: the binding signal was 1.23 fold enrichment (6-mer frequency, TF over GST control) in [1]; 1.29 fold enrichment (6-mer frequency, TF over GST control) in test [2]; 2.18 fold enrichment (6-mer frequency, TF over GST control) in test [3]; 1.11 fold enrichment (6-mer frequency, TF over GST control) in [4]; 1.37 fold enrichment (6-mer frequency, TF over GST control) in test [5]; 1.38 fold enrichment (6-mer frequency, TF over GST control) in test [6]. Moreover, the binding signal was 1.43 fold enrichment (6-mer frequency, TF over GST control) in test [7]; 1.08 fold enrichment (6-mer frequency, TF over GST control) in test [8]; 1.5 fold enrichment (6-mer frequency, TF over GST control) in [9]; 1.45 fold enrichment (6-mer frequency, TF over GST control) in [10]; 1.38 fold enrichment (6-mer frequency, TF over GST control) in [11]; 1.28 fold enrichment (6-mer frequency, TF over GST control) in test [12]. Also, the binding signal in test [13] is 1.31 fold enrichment (6-mer frequency, TF over GST control); in test [14] it was 1.27 fold enrichment (6-mer frequency, TF over GST control); in test [15], 1.23 fold enrichment (6-mer frequency, TF over GST control); in test [16], 1.21 fold enrichment (6-mer frequency, TF over GST control); in [17] it was 1.26 fold enrichment (6-mer frequency, TF over GST control); in [18], 1.43 fold enrichment (6-mer frequency, TF over GST control).
